PubChem BioAssay AID1845226 (National Center for Advancing Translational Sciences (NCATS), 2023)
Inconclusive results are not listed. Unmarked numbers belong to inactive results. Activity calls are given as the source filed them. The call rests on the fitted dose curve; in most records, active means well fitted inhibition curve with a large enough effect; inconclusive means small, poorly fitted or top-dose-only effect; inactive means no such curve, though single readings can be large or run the other way.

Test: Confirmatory fluorescence-based thiol-reactive (MSTI) qHTS assay for identification of artifact compounds
Conditions: MSTI thiol-reactivity probe, 1 h; series mostly up to 39.2 µM; activity change, negative = inhibition: at the top concentration
How it was run: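 Concentration–response testing used 4 uM MSTI. Signal read at Ex 525/Em 598 nm after one hour in darkness at ambient temperature.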
Potency means the concentration at half of the fitted maximal effect.

Compared with `CC(C)=CCC/C(C)=C/C=O`, `O=C(Nc1ccc2oc(-c3cccc4c(Br)cccc34)nc2c1)c1cccnc1` is higher in “activity change, negative = inhibition” value: -2.35% [at 78.4 µM] for the first, 32.8% [at 78.4 µM] for the second.

First: COc1cc(NC(=O)c2ccc(C)cc2)ccc1NC(=O)c1cc2ccccc2o1
Second: COc1ccc(C(=O)NCC(=O)OCC(=O)c2cccc3ccccc23)cc1
The “activity change, negative = inhibition” value of the first is lower: 49.2% for the first, 106% for the second.

First: CC[C@H]1OC(=O)[C@H](C)[C@@H](O[C@H]2C[C@@](C)(OC)[C@@H](O)[C@H](C)O2)[C@H](C)[C@@H](O[C@@H]2O[C@H](C)C[C@H](N(C)C)[C@H]2O)[C@](C)(O)C[C@@H](C)C(=O)[C@H](C)[C@@H](O)[C@]1(C)O
Second: OCC1=C[C@@H](O)[C@@H]2C=CO[C@@H](OC3O[C@H](CO)[C@@H](O)[C@H](O)[C@H]3O)[C@H]12 (stereo partly drawn)
The “activity change, negative = inhibition” value of the first is higher: 30.9% for the first, 12.5% for the second.

Compared with `CC1CC(C)CN(c2oc(-c3ccc(OCc4ccc(Cl)cc4)cc3)nc2C#N)C1` (stereo not drawn), `COc1ccc(OCc2nnc(-c3ccccc3)o2)cc1` is higher in “activity change, negative = inhibition” value: 0.0837% for the first, 77.2% for the second.

Compared with `Cc1c(C(=O)Nc2ccc(-n3c(C)nc4ccccc4c3=O)cc2)cccc1[N+](=O)[O-]`, `O=C(Nc1cccc(Cc2ccccc2)c1)c1ccc(-c2cccc([N+](=O)[O-])c2)o1` is lower in “activity change, negative = inhibition” value: 104% for the first, -1.94% for the second.

Going from `Cc1ccc(C)c(N2CCN(S(=O)(=O)c3cc(Br)cc4c3N(C(=O)C3CC3)CC4)CC2)c1` to `Cc1ccc(-c2nnc(Nc3cccc(O)c3)c3ccccc23)cc1S(=O)(=O)N1CCN(C)CC1`, the “activity change, negative = inhibition” value rises from 4.58% to 36.6%.

Going from `COc1ccc(/C=C/c2cc(O)cc(O[C@H]3OC(CO)C(O)C(O)C3O)c2)cc1` (stereo partly drawn) to `O=C(/C=C/c1ccc(O)cc1)OC[C@H]1O[C@@H](Oc2c(-c3ccc(O)cc3)oc3cc(O)cc(O)c3c2=O)[C@H](O)[C@@H](O)[C@@H]1O`, the “activity change, negative = inhibition” value falls from 11.9% to 5.52%.

Going from `CCOC(=O)c1c(NC(=O)c2ccc(S(=O)(=O)N(CC)CC)cc2)sc2c1CCCCC2` to `COc1ccc(CNC(=O)c2nnn(CC(=O)Nc3cc(C)cc(C)c3)c2N)cc1`, the “activity change, negative = inhibition” value rises from 4.96% to 234%.

Going from `CCN(CC)c1ccc(-c2nc(-c3ccccn3)no2)cc1[N+](=O)[O-]` to `Cc1ccc(Cn2ccc(NC(=O)c3cc(-c4ccc(Cl)c(Cl)c4)on3)n2)cc1`, the “activity change, negative = inhibition” value rises from -6.72% to 175%.

Going from `O=C(CCn1c(=O)c2cccn2c2cccnc21)N1CCN(c2ccccc2F)CC1` to `O=C(NCCSc1c(-c2ccc(Br)cc2)[nH]c2ccccc12)c1ccc(S(=O)(=O)N2CCOCC2)cc1`, the “activity change, negative = inhibition” value rises from 79.7% to 248%.

Compared with `O=C(NCc1ccccc1)C1(C(F)(F)F)C/C(=C\CCO)CCCO1` (stereo not drawn), `CSc1ncc(C(=O)NCc2ccccc2)c(-c2ccccc2)n1` is higher in “activity change, negative = inhibition” value: -3.94% for the first, 33.3% for the second.

Going from `COc1cccc(CN2CCCN(Cc3ccc(F)cc3)S2(=O)=O)c1` to `COc1ccc(N2C(=O)CSC23C(=O)N(CC(N)=O)c2ccccc23)cc1` (stereo not drawn), the “activity change, negative = inhibition” value falls from 74.8% to 23.4%.

First: Fc1ccc2c(c1)-c1nc(-c3ccccc3)cc(-c3ccccc3)c1CO2
Second: Cc1cc(C)cc(NC(=O)CSc2oc(-c3cccs3)nc2S(=O)(=O)c2ccccc2)c1
The “activity change, negative = inhibition” value of the first is lower: 138% for the first, 195% for the second.

Going from `CCCC12CN3CC(C)(CN(C1)C3c1ccc(CC)cc1)C2=O` (stereo not drawn) to `O=C1CCC(=O)N1CO`, the “activity change, negative = inhibition” value falls from 57.3% to -16.4%.

In the case of `O=C1c2ccccc2C(=O)c2c(O)c(O)cc(O)c21`, the Potency is reported as 0.612 µM (active).
With `COc1cc(O)c2c(c1)oc(=O)c1c3cc(O)c(O)cc3oc21` the Potency was 1.09 µM (active).
With `O=c1cc(-c2cc(O)c(O)c(O)c2)oc2cc(O)cc(O)c12` the Potency was 12.2 µM (active).
For `O=C(O)CCc1c2ccc(=O)c(O)c-2oc2c(O)c(O)ccc12`, the Potency was 1.09 µM (active).
With `COc1ccc(-c2ccc(CCC(=O)O)n2-c2ccccc2O)cc1` the Potency was 4.33 µM (active).
